For 39 compounds, inhibition results are on record in PubChem BioAssay.

For orientation: inhibition means the change of the read-out against control, counted positive when it falls.

A number with no mark means an inactive call. Rule as the data show it, unless noted: active = inhibition above about 30%; inactive = the rest.

The first assay can be described thus: yeast transport mutant growth inhibition pilot in 384-well plates, post-Golgi transport modulator project (AID 636; in the data active = inhibition above about 31%). The following applies: absorbance 615 nm, about 18 h, stronger effect = higher value.
Consider `Cc1ccc(CNC(=O)C2CCCN(S(=O)(=O)c3cnc[nH]3)C2)cc1` (stereo not drawn), for which the inhibition was -2.13%.
As for `COc1cc2c(cc1OC)C(c1ccc(C)o1)CC(=O)N2` (stereo not drawn), the inhibition is -0.13%.
Same read-out and setting: the same measure for `COc1ccc(S(=O)(=O)Nc2ccc(F)c(Cl)c2)cc1OC`: -2.21%; for `O=C(OCCN(CCOC(=O)c1ccncc1)S(=O)(=O)c1cccs1)c1ccncc1`: -1.64%; for `N#CCCN(Cc1cccnc1)C(=O)Nc1ccc(Cl)c(Cl)c1`: 0.13%.
Same read-out and setting: the same measure for `NC(=O)CN1C(=O)C(O)(CC(=O)c2ccccc2O)c2ccccc21` (stereo not drawn): -2.67%; for `CCCOc1ccc(C2C(C(=O)OC)=CN(CCOC)C=C2C(=O)OC)cc1`: -3.12%.
On the same count and under the same terms, the same measure for `C(=N\c1c(-c2ccccc2)nc2n1CCS2)/c1ccccc1`: -1.69%.
With `COC(=O)c1cn(NC(=O)C2CCCO2)c(=O)c2ccccc12` (stereo not drawn), the inhibition was -6.35%.
Still for that read-out and setting: the same measure for `CCN1CCN(C(=O)C2CC(c3ccc(F)cc3)=NO2)CC1` (stereo not drawn): -4.1%.
Same read-out and setting: the same measure for `CCOC(=O)C1CCN(Cc2ccc(OC)c(C)c2OC)CC1`: -2.4%; for `Cn1c(NC(=O)c2ccccc2NC(=O)C(C)(C)C)nc2ccccc21`: -1.73%.
The same measure, in the same setting: the same measure for `Cc1cccc(CN2CCC(CNC(=O)C3CCCN(S(=O)(=O)c4cnc[nH]4)C3)CC2)c1` (stereo not drawn): -5.2%; for `CC1CC(NC(=O)c2cnc3n(c2=O)CCS3)CC(C)(C)C1` (stereo not drawn): -4.13%.
For `CC1CCCN(S(=O)(=O)c2coc(C(N)=O)c2)C1` (stereo not drawn), the inhibition was -0.51%.
On the same count and under the same terms, the same measure for `O=C(NCc1ccc2c(c1)OCO2)C1CCCN(S(=O)(=O)c2cccc3cccnc23)C1` (stereo not drawn): -4.93%; for `CC(C)(O)C#Cc1ccc(C(=O)N2CCN(C(=O)c3ccco3)CC2)cc1`: -3.87%.
Still for that read-out and setting: the same measure for `COC(=O)C1=C(C)Nc2nnnn2C1c1ccc(Cl)cc1Cl` (stereo not drawn): -1.97%; for `CC(NC(=O)C1CC1)C(c1cccs1)N1CCN(c2ccccc2)CC1` (stereo not drawn): -4.13%; for `O=C(Nc1c(C(=O)NCc2ccco2)cnn1-c1ccccc1)c1ccc(F)cc1`: -0.26%.
Same read-out and setting: the same measure for `COc1ccc(-n2c(Cc3cccn3C)nnc2SCC(=O)Nc2cccc(Cl)c2)cc1`: -2.8%.
On to `CCOC(=O)N1CCN(C(=O)c2ccc3nc4ccsc4c(=O)n3c2)CC1`, for which the inhibition was -7.87%.
The same measure, in the same setting: the same measure for `CCC(C)C(=O)Nc1nc2c(s1)C(=O)CC(C)(C)C2` (stereo not drawn): -6.27%.
Same read-out and setting: the same measure for `COc1cc2c(cc1OC)CN(C(=O)CSc1nc3[nH]ncc3c(=O)n1-c1ccccc1)CC2`: -4.93%; for `CC(NC(=O)c1cc2c(=O)n(C)c3ccccc3c2n1C)c1ccc2c(c1)OCCO2` (stereo not drawn): -2.18%; for `O=C(C1CCCN1S(=O)(=O)c1cccc2cccnc12)N1CCn2c1nc1ccccc12` (stereo not drawn): 0.9%.
On the same count and under the same terms, the same measure for `CCn1c(SCC(=O)Nc2cc(C)ccc2C)nc2c(c1=O)SC(C)C2` (stereo not drawn): -1.73%.
Regarding `CCOC(=O)c1sc2nc(NC(=O)COc3ccccc3)sc2c1C`, the inhibition was 3.72%.
Still for that read-out and setting: the same measure for `Cc1ccc(-n2ncc3c(N4CCCC(C)C4)ncnc32)c(C)c1` (stereo not drawn): -5.07%; for `O=C(O)C1C2C=CC3(CN(C4CCCC4)C(=O)C13)O2` (stereo not drawn): -7.07%.
On the same count and under the same terms, the same measure for `CCCCSc1nc2c(cnn2-c2ccc(F)cc2)c(=O)[nH]1`: -0.93%.
On the same count and under the same terms, the same measure for `CCCCCn1c(=O)[nH]c2cc(C(=O)NCCN3CCOCC3)ccc2c1=O`: -7.03%; for `Cc1ccc(-c2cc3nc4c(c(=O)n3[nH]2)CCCC4)cc1`: -0.26%; for `CCCOC(=O)c1[nH]c2c(c1C)C(=O)CC(c1cc(OC)c(OC)c(OC)c1)C2` (stereo not drawn): -0.26%.
In the case of `COc1cccc(-c2nc3n(n2)C(c2ccccc2Cl)C(C(N)=O)=C(C)N3)c1` (stereo not drawn), the inhibition is -0.8%.
Same read-out and setting: the same measure for `Cc1c(NC(=O)c2ccc(Br)o2)c(=O)n(-c2ccccc2)n1C`: -5.06%; for `COc1ccc(-c2nc(CS(=O)CC(=O)NCc3ccccn3)c(C)o2)cc1` (stereo not drawn): -3.47%; for `CCOc1cc(C2NC(=O)NC(O)(C(F)(F)F)C2C(=O)c2ccccc2)ccc1OC` (stereo not drawn): -4.46%.
With `CN(CCCNC(=O)c1cn(C)c2ccc(S(=O)(=O)N(C)C)cc2c1=O)c1ccccc1`, the inhibition was 0.38%.

A further assay can be described thus: growth suppression of yeast trafficking mutant, preliminary HTS, modulators of trafficking downstream of Golgi apparatus project, 1536-format plate, OD 615 nm (AID 637). Particulars: yeast transport mutant growth, absorbance 615 nm, 18 h; stronger effect = higher value.
On to `Cc1ccc(CNC(=O)C2CCCN(S(=O)(=O)c3cnc[nH]3)C2)cc1` (stereo not drawn), for which the inhibition is -3.61%.
The same measure, in the same setting: the same measure for `COc1cc2c(cc1OC)C(c1ccc(C)o1)CC(=O)N2` (stereo not drawn): 4.33%.
On the same count and under the same terms, the same measure for `COc1ccc(S(=O)(=O)Nc2ccc(F)c(Cl)c2)cc1OC`: -10.2%.
Still for that read-out and setting: the same measure for `O=C(OCCN(CCOC(=O)c1ccncc1)S(=O)(=O)c1cccs1)c1ccncc1`: 1.75%; for `N#CCCN(Cc1cccnc1)C(=O)Nc1ccc(Cl)c(Cl)c1`: 3.28%; for `NC(=O)CN1C(=O)C(O)(CC(=O)c2ccccc2O)c2ccccc21` (stereo not drawn): -1.17%.
Consider `CCCOc1ccc(C2C(C(=O)OC)=CN(CCOC)C=C2C(=O)OC)cc1`, for which the inhibition is 3.11%.
`C(=N\c1c(-c2ccccc2)nc2n1CCS2)/c1ccccc1`: the inhibition is -6%.
Turning to `COC(=O)c1cn(NC(=O)C2CCCO2)c(=O)c2ccccc12` (stereo not drawn), the inhibition is -0.49%.
The same measure, in the same setting: the same measure for `CCN1CCN(C(=O)C2CC(c3ccc(F)cc3)=NO2)CC1` (stereo not drawn): -6.67%; for `CCOC(=O)C1CCN(Cc2ccc(OC)c(C)c2OC)CC1`: -7.1%.
The same measure, in the same setting: the same measure for `Cn1c(NC(=O)c2ccccc2NC(=O)C(C)(C)C)nc2ccccc21`: 2.33%.
Still for that read-out and setting: the same measure for `Cc1cccc(CN2CCC(CNC(=O)C3CCCN(S(=O)(=O)c4cnc[nH]4)C3)CC2)c1` (stereo not drawn): -0.66%.
Take `CC1CC(NC(=O)c2cnc3n(c2=O)CCS3)CC(C)(C)C1` (stereo not drawn): the inhibition is -3%.
With `CC1CCCN(S(=O)(=O)c2coc(C(N)=O)c2)C1` (stereo not drawn), the inhibition is 1%.
Still for that read-out and setting: the same measure for `O=C(NCc1ccc2c(c1)OCO2)C1CCCN(S(=O)(=O)c2cccc3cccnc23)C1` (stereo not drawn): 4%; for `CC(C)(O)C#Cc1ccc(C(=O)N2CCN(C(=O)c3ccco3)CC2)cc1`: 2.74%.
On the same count and under the same terms, the same measure for `COC(=O)C1=C(C)Nc2nnnn2C1c1ccc(Cl)cc1Cl` (stereo not drawn): -0.63%; for `CC(NC(=O)C1CC1)C(c1cccs1)N1CCN(c2ccccc2)CC1` (stereo not drawn): -5.57%.
Still for that read-out and setting: the same measure for `O=C(Nc1c(C(=O)NCc2ccco2)cnn1-c1ccccc1)c1ccc(F)cc1`: -6%; for `COc1ccc(-n2c(Cc3cccn3C)nnc2SCC(=O)Nc2cccc(Cl)c2)cc1`: -2.67%.
In the case of `CCOC(=O)N1CCN(C(=O)c2ccc3nc4ccsc4c(=O)n3c2)CC1`, the inhibition is -6.39%.
On the same count and under the same terms, the same measure for `CCC(C)C(=O)Nc1nc2c(s1)C(=O)CC(C)(C)C2` (stereo not drawn): -0.67%.
Still for that read-out and setting: the same measure for `COc1cc2c(cc1OC)CN(C(=O)CSc1nc3[nH]ncc3c(=O)n1-c1ccccc1)CC2`: -2.62%; for `CC(NC(=O)c1cc2c(=O)n(C)c3ccccc3c2n1C)c1ccc2c(c1)OCCO2` (stereo not drawn): 1.33%; for `O=C(C1CCCN1S(=O)(=O)c1cccc2cccnc12)N1CCn2c1nc1ccccc12` (stereo not drawn): 4.67%.
On the same count and under the same terms, the same measure for `CCn1c(SCC(=O)Nc2cc(C)ccc2C)nc2c(c1=O)SC(C)C2` (stereo not drawn): -0.5%.
`CCOC(=O)c1sc2nc(NC(=O)COc3ccccc3)sc2c1C`: the inhibition was -0.33%.
In the case of `Cc1ccc(-n2ncc3c(N4CCCC(C)C4)ncnc32)c(C)c1` (stereo not drawn), the inhibition is 8%.
Still for that read-out and setting: the same measure for `O=C(O)C1C2C=CC3(CN(C4CCCC4)C(=O)C13)O2` (stereo not drawn): -4.83%; for `CCCCSc1nc2c(cnn2-c2ccc(F)cc2)c(=O)[nH]1`: 0.5%; for `CCCCCn1c(=O)[nH]c2cc(C(=O)NCCN3CCOCC3)ccc2c1=O`: 0.33%.
The same measure, in the same setting: the same measure for `Cc1ccc(-c2cc3nc4c(c(=O)n3[nH]2)CCCC4)cc1`: -10%; for `CCCOC(=O)c1[nH]c2c(c1C)C(=O)CC(c1cc(OC)c(OC)c(OC)c1)C2` (stereo not drawn): -4%; for `COc1cccc(-c2nc3n(n2)C(c2ccccc2Cl)C(C(N)=O)=C(C)N3)c1` (stereo not drawn): -5.17%.
Still for that read-out and setting: the same measure for `Cc1c(NC(=O)c2ccc(Br)o2)c(=O)n(-c2ccccc2)n1C`: -1.67%; for `COc1ccc(-c2nc(CS(=O)CC(=O)NCc3ccccn3)c(C)o2)cc1` (stereo not drawn): -2.46%.
In the case of `CCOc1cc(C2NC(=O)NC(O)(C(F)(F)F)C2C(=O)c2ccccc2)ccc1OC` (stereo not drawn), the inhibition is -8.2%.
Turning to `CN(CCCNC(=O)c1cn(C)c2ccc(S(=O)(=O)N(C)C)cc2c1=O)c1ccccc1`, the inhibition is -1%.
